Bioassay records: PubChem BioAssay, National Center for Advancing Translational Sciences (NCATS)
Only some compounds are listed: those with a hit (about 19% of all), similar ones and a draw of the others.
HT1080 IDH1KD tx = kills HT-1080 cells with IDH1 knockdown. Potency, µM (doses to about 46.1 µM), without a hit: top-dose activity, negative = toxicity, most hits filed as cytotoxic. HT-1080 IDH1 knockdown viability, ATP luminescence, 48 h. AID 686971. actives 2% (n = 360,000);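 note: 0% = DMSO wells and -100% = cell-free medium wells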
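CellTiter-Glo luminescence after 48 h compound exposure at 37 degrees C of IDH1-knockdown HT-1080 cells in 5% FBS RPMI. %Activity scaled between DMSO wells and cell-free media wells, with curves fitted and assigned curve classes.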
KB-3-1 tox = kills parental KB-3-1 adenocarcinoma cells; Potency, µM (titrated, usually from 46.1 µM), actives largely listed as cytotoxic; actives 1.4% (n = 400,000); KB-3-1 viability, CellTiter-Glo ATP luminescence, 72 h; note: nearly all actives have a fitted effect of over 60% in size
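Cytotoxicity in the drug-sensitive parental line KB-3-1 was scored as loss of CellTiter-Glo luminescence following 72 h incubation with compound. Values come from curve fitting of normalized concentration-response data.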
HT1080NT lethal = kills 2HG-producing HT-1080-NT fibrosarcoma cells; HT-1080-NT fibrosarcoma viability, CellTiter-Glo ATP luminescence, 48 h; Potency, µM (doses to about 46.1 µM), for the others: at the top dose activity, negative = less viability, actives largely listed as cytotoxic; actives 1.6% (n = 360,000);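 note: NT is the 2HG producing partner of a matched IDH1 knockdown line; 0% = DMSO-treated cells and -100% = media-only wells without cells; nearly all actives have a fitted effect of over 55% in size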
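Viability by CellTiter-Glo luminescence after 48 h compound exposure at 37C of HT-1080-NT cells (750/well, RPMI, 5% FBS). % activity scaled between DMSO wells and medium-only wells, then curve-fitted and categorized by curve class.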
TDP1 cell noCPT = qHTS for Inhibitors of human tyrosyl-DNA phosphodiesterase 1 (TDP1): qHTS in cells in absence of CPT | actives 15% (n = 420,000) | Potency, µM (doses to about 46.2 µM), for inactives: at the highest dose activity change, negative = growth inhibition, usual class: inhibitors | DT40 Tdp1-/- hTDP1 cells, no CPT, ATP luminescence, 48 h | AID 686978, 2013; note: nearly all actives have a fitted effect of over 55% in size
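Cells were dispensed at 400 per well, compounds added by pin tool, plates incubated ≥48 hr at 37 °C, then CellTiter-Glo added for 30 min at room temperature before luminescence reading. Line: DT40 Tdp1-/- complemented with hTDP1; camptothecin omitted.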
KB-V1 MDR tox = KB-V1 MDR subline cytotoxicity. actives 3.4% (n = 400,000). KB-V1 MDR cells viability, CellTiter-Glo, 72 h. Potency, µM (top dose mostly 46.1 µM), usual class: cytotoxic; note: nearly all actives have a fitted effect of over 60% in size
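KB-V1, DMEM (no phenol red) + 10% FBS; cpd pin-transferred, titration series; 72 h, 37 degrees C; CellTiter-Glo, luminescence. Data normalized, curve-fit.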
DT40 TDP1 CPT = growth inhibition of DT40 Tdp1-/-;hTDP1 cells with camptothecin (screen for TDP1 inhibitors); Potency, µM (titrated, usually from 46.2 µM), without a hit: at the top dose activity change, negative = growth inhibition, most hits filed as inhibitors; actives 12% (n = 420,000); chicken DT40 Tdp1-/-;hTDP1 cells + 20 nM CPT, ATP luminescence, 48 h; note: nearly all actives have a fitted effect of over 55% in size
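Chicken DT40 Tdp1-/- cells stably complemented with human TDP1 were seeded at 400 cells/well in medium containing 20 nM camptothecin, exposed to pin-transferred compounds, and grown at 37 °C for at least 48 hr. Viability was read as ATP luminescence.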
The depositor's hits bear a star; i = inactive; ? = inconclusive; . = not tested or not shown; ! = a repeat was not active; [ ] = dose if it differs, or a comment. Calls come from the whole dose curve; as a rule, active = well fitted curve in the direction sought with a large enough effect; inconclusive = small, poorly fitted or top-dose-only effect, or another doubt; inactive = no such curve, though single readings can be large; an effect the other way counts as inactive or inconclusive. Unless noted, % is set by controls: 0 for no effect and ±100 for the full control effect; potency is the fitted concentration of half-maximal effect.

SMILES	HT1080 IDH1KD tx	KB-3-1 tox	HT1080NT lethal	TDP1 cell noCPT	KB-V1 MDR tox	DT40 TDP1 CPT
Cc1cc(Cl)ccc1N=c1ssnc1Cl	23µM*	?	?	16µM*	i	13µM*
Cc1ccc(S(=O)(=O)NCC2CCC(C(=O)NCCCN3CCCC3=O)CC2)cc1 (centres undefined)	23%	i	8%	30%	i	-20%
O=C(/C=C/c1ccccc1)Nn1cnc2ccccc2c1=O	-9%	?	-8%	-98%	i	16µM*
O=C(CCCOc1ccc(Cl)cc1Cl)N/N=C/c1ccccc1	-4%	i	-3%	?	?	?
CN(Cc1ccccc1)C(=O)CCSc1nc(-c2ccc3c(c2)OCO3)cc(C(F)(F)F)n1	?	i	-10%	18µM*	2.6µM*	?
O=C(C[n+]1ccccc1)NNc1ccccc1	4.6µM*	6.5µM*	2.6µM*	-15%	i	-1%
COc1ccccc1-c1ccnc(-n2ncc(C(=O)NCCc3ccccn3)c2C)n1	.	.	.	?	.	-2%[9.04 µM]
CCC(=O)Nc1ccc(NC(=S)Nc2ccccc2)cc1	21%	i	29%	9%	?	19%
CCOc1ccccc1N(CC(=O)NCCSc1ccccn1)S(=O)(=O)c1ccccc1	-4%	i	-13%	?	?	?
COc1ccc(Br)c2c1-c1nc(NC(=O)c3cccc(C)c3)sc1C2	.	.	.	23µM*	.	?
C[N+]1(CC(=O)c2ccc(I)cc2)CCOCC1	.	i	.	-4%	i	-19%
COCCn1c(SCC(=O)Nc2cccc(NC(C)=O)c2)nc2c([nH]c3ccccc32)c1=O	-11%	i	-24%	3.3µM*	i	?
COc1ccc(/C=C/C(=O)OC2CCCCC2CN(C)C)cc1 (centres undefined)	2%	i	-18%	-5%	i	0%
Nc1c(C(=O)Nc2ccc(S(=O)(=O)N3CCCC3)cc2)sc2nc3ccc(OC(F)(F)F)cc3cc12	?	15µM*	?	18µM*	?	9.2µM*
Cc1ccc2c(c1)-c1onc(C(=O)N3CCN(c4cc(C)ccc4C)CC3)c1CO2	.	i	.	.	i	.
CC(C)C[C@H]1CN(CCCC[C@H]2CNC(=O)C(=O)N2CCc2ccccc2)C(=O)C(=O)N1CCc1ccccc1	15%	i	20%	-14%	i	-14%
CN(C)N1C(N)=C(C#N)C(c2cccs2)C2=C1CC(C)(C)CC2=O (centres undefined)	-15%	i	5%	-10%	i	-2%
COc1cc(/C=C(\C#N)c2nc3ccccc3[nH]2)ccc1OCc1ccccc1F	.	i	.	-27%	i	?
Cn1c(=O)[nH]c(N)c(Br)c1=O	6%	i	4%	?	i	-30%
O=C(CN1CCCN(Cc2ccc(F)cc2Cl)C1=O)NCc1ccccc1	-3%	i	0%	?	i	?
COc1cccc2nc3c(C(=O)NCCN(C)C)cccc3cc12	9.2µM*	?	?	0.18µM*	9.2µM*	0.16µM*
CC(C)Cc1ccc(CN2C(C(C)C)C(=O)N(Cc3cn(CCC4OCCO4)nn3)CCS2(=O)=O)cc1 (centres undefined)	-27%	i	-22%	18µM*	i	?
CC(=O)NC1(C(F)(F)F)C(=O)Nc2c1c(=O)[nH]c(=O)n2CCc1ccccc1 (centres undefined)	1%	i	-4%	3%	i	1%
CCc1ccccc1NC(=O)CN1CCN(C(=O)CNC(=O)c2ccc(-c3ccccc3)cc2)CC1	?	i	-6%[9.24 µM]	7.3µM*	?	4.6µM*
COc1cc([N+](=O)[O-])cc(/C=N/NC(=O)CSc2nnc(-c3ccccc3)n2C)c1O	3%	i	-15%	-2%	?	-7%
SMILES	HT1080 IDH1KD tx	KB-3-1 tox	HT1080NT lethal	TDP1 cell noCPT	KB-V1 MDR tox	DT40 TDP1 CPT
O=C(Nc1ccccc1N1CCCCC1)c1ccc(F)cc1	-5%	i	0%	?	i	?
Cc1ccc(C)c(Cn2c(C3CC(=O)N(c4ccccc4C)C3)nc3ccccc32)c1 (centres undefined)	.	i	.	21µM*	i	23µM*
CN(Cc1ccccc1)C(=O)c1nc[nH]c1C(=O)N(C)Cc1ccccc1	7%	i	15%	-18%	i	-2%
Cc1c(C)c2ccc(OCC(=O)N3CC[C@@]4(O)CCCC[C@H]4C3)c(C)c2oc1=O	0%	i	-2%	?	i	-30%
COc1cc(C)ccc1OCCOCCOc1cccc2ccc(C)nc12	?	i	-13%	16µM*	i	16µM*
CC1=NN(c2nc(-c3ccccc3)cs2)C(=O)C1N=Nc1ccccc1 (centres undefined)	2%	i	16%	15µM*	i	?
COc1ccc(CCNC(=O)Cc2ccc([N+](=O)[O-])cc2)cc1OC	15%	i	5%	2%	i	5%
Cc1cc(C)c(/C=C/c2onc(C)c2S(=O)(=O)N2CCC(C(=O)NCc3ccccc3Cl)CC2)c(C)c1	.	.	.	?	.	-27%
COc1ccc2cc(CN(CCc3ccccc3)Cc3nnnn3Cc3ccco3)c(=O)[nH]c2c1	-7%	i	-1%	16µM*	i	?
CC(C)Cn1c(C(C)C)nc([N+](=O)[O-])c1S(=O)(=O)c1ccc(F)cc1	7.1µM*	?	3.5µM*	3.3µM*	?	2.3µM*
O=C(Oc1c(-c2ccccc2)oc2ccccc2c1=O)c1ccccc1	-26%	?	-22%	10µM*	12µM*	?
COc1ccc(NC(=O)COC(=O)C2CC(=O)N(CCc3ccc(OC)c(OC)c3)C2)cc1Cl (centres undefined)	18%	i	4%	1%	i	5%
CCOc1ccccc1/C=C/c1onc(C)c1S(=O)(=O)N1CCC(C(=O)N2CCCCC2)CC1	.	i	.	21µM*	i	16µM*
Cc1cc(-c2ccccc2)nc(N(C)NC(=O)c2ccc(Cl)cc2)c1S(C)(=O)=O	-1%	i	-7%	21µM*	?	15µM*
COC(=O)/C=C1\SC(N)=NC1=O	5%	i	-5%	2%	i	11%
N#Cc1c(N2CCCC2)nc(N)c2c(N)nc(N3CCCC3)cc12	-26%	?	-20%	18µM*	0.73µM*	?
COc1cc(/C=C/C(=O)N2CCC=CC2=O)cc(OC)c1OC	4.1µM*	?	5.8µM*	1.8µM*	?	2.1µM*
